This is an account of results in PubChem BioAssay.

Each structure is given as a SMILES string. The source made the active and inactive calls. Unless noted, how the calls were made is not given here.

Assay [1] relates to Wnt5a (protein binding on small-molecule microarray). The assay can be described thus: Wnt5a binders on small-molecule microarray, primary screen, biophysical, 635/667 nm fluorescence (AID 1142).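 Further: fluorescence read at 667 nm with signal to noise per printed feature.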 To be noted: 635 nm fluorescence, higher = more signal.
Assay [2] is described as follows: cell viability in Huh7 cells, primary screen, cytotoxicity control for HCV replication inhibitor project, CellTiter-Glo luminescence, basal, 48 h (AID 1143).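 Further: Huh7 hepatoma cells carrying a hepatitis C replication reporter with no stimulus; test concentration not given here.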 Conditions: Huh7 HCV replicon, higher = more signal, called active from +8 up or from −8 down. For orientation: ATP-based viability assays read luminescence as a measure of living cells.
Assay [3] in a line: P. aeruginosa biofilm formation inhibitors, primary screen, PAO1 strain, BacTiter-Glo luminescence, LB-PBS (AID 1144). To be noted: 12 h, higher = more signal.
Assay [4] in a line: CREB reporter modulators without forskolin, primary screen, cell-based, PC12, CRE-LacZ reporter, unstimulated (AID 1145). To be noted: no forskolin, luminescence, 4.5 h, higher = more signal, called active from +8 up or from −8 down.
The nature of assay [5]: CREB reporter modulators under forskolin, primary screen, cell-based, PC12, CRE-LacZ reporter, forskolin-stimulated (AID 1146).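 Further: PC12 cells with 6xCRE LacZ reporter stimulated by forskolin 10 µM; beta-galactosidase reporter signal reflecting CREB driven transcription.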 Conditions: luminescence, 4.5 h, higher = more signal, called active from +8 up or from −8 down.
Assay [6] deals with Streptavidin (Streptomyces avidinii) (UniProt P22629). The assay can be described thus: streptavidin binders on small-molecule microarray, primary screen, artefact control for SMM compound annotation, biophysical, 635/667 nm fluorescence (AID 1147).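 Further: signal reflects streptavidin binding to arrayed compounds as a control protein.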 Conditions: streptavidin binding, higher = more signal.
The nature of assay [7]: small-molecule binders of probe aInhba, primary screen, biochemical, small-molecule microarray, 635/667 nm fluorescence (AID 1148).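 Further: score merges 667nm spot fluorescence with signal-to-noise for antibody binding to printed compounds.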 To be noted: higher = more signal.
Assay [8] concerns the target Torsin-1A (Homo sapiens) (UniProt O14656). The assay can be described thus: torsin A binders from cell lysate, primary screen, small-molecule microarray, wild-type, 635/667 nm (AID 1149). To be noted: COS7 hTOR1A-WT lysate, 635 nm fluorescence, higher = more signal.
The target is the same in assay [9]. Nature of the assay: small-molecule binders of mutant TOR1A in lysate, primary screen, cell lysate, small-molecule microarray, COS7 lysate, 635/667 nm fluorescence (AID 1150).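 Further: score pools 667 nm emission and signal to noise measuring lysate protein binding.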 To be noted: COS7 hTOR1A mutant lysate, 635 nm fluorescence, higher = more signal.
For assay [10], the system named is Sonic hedgehog protein (Shh). Nature of the assay: small-molecule binders of Shh protein, primary screen, biochemical, small-molecule microarray, 635/667 nm fluorescence (AID 1151).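 Further: Shh protein binding to compounds spotted on small-molecule microarray slides; score combines spot fluorescence intensity with signal-to-noise across triplicate slides.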 Conditions: small-molecule microarray binding, 635 nm fluorescence; higher = more signal.
A short description of assay [11]: E. coli DRC41 culture turbidity changes, primary screen, E. coli filamentation inducer project, strain DRC41, OD650, 48 h (AID 1152).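 Further: E. coli MC1000 strain DRC41 lacking acrAB efflux pump and sulA.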 To be noted: E. coli DRC41 (acrAB sulA), higher = more signal, called active from +8 up or from −8 down.
The nature of assay [12]: small-molecule binders of probe aLefty1, primary screen, biochemical, small-molecule microarray, 635/667 nm fluorescence (AID 1153).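 Further: score merges spot fluorescence with signal-to-noise ratio from the scanned slide images.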 To be noted: higher = more signal.
A short description of assay [13]: PSAC antagonists in infected red cells, primary screen, cell-based, P. falciparum Indochina, OD700, 1 h (AID 1154). To be noted: P. falciparum Indochina infected RBC osmotic lysis, higher = more signal, called active from +8 up or from −8 down.
Assay [14] can be described thus: PSAC antagonists in infected red cells, primary screen, cell-based, P. falciparum Indochina, OD700, 2 h (AID 1155).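 Further: lysis reports solute entry through the parasite surface anion channel PSAC; channel blockers reduce lysis of infected cells.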 Conditions: P. falciparum Indochina infected erythrocytes, osmotic lysis OD700; higher = more signal, called active from +8 up or from −8 down.
Assay [15] in a line: osmotic lysis modulators in infected erythrocytes, primary screen, PSAC antagonist project, cell-based, P. falciparum Indochina, OD700, 3 h (AID 1156). Conditions: higher = more signal, called active from +8 up or from −8 down.
Assay [16] is described as follows: PSAC antagonists in infected red cells, primary screen, cell-based, P. falciparum Indochina, OD700, 18 h (AID 1157). Conditions: P. falciparum Indochina infected erythrocytes, osmotic lysis OD700, 18 h; higher = more signal, called active from +8 up or from −8 down.
Assay [17] in a line: modulators of S6 phosphorylation in cells, primary screen, cell-based, A549, cytoblot, luminescence, serum-stimulated (AID 1158).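 Further: serum-stimulated A549 lung adenocarcinoma cells; signal is phosphorylated S6 detected by cytoblot immunostaining with HRP secondary.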 To be noted: A549 phospho-S6 cytoblot, 5 h, higher = more signal.
In assay [18] the target is NADPH oxidase 2 (Homo sapiens) (UniProt P04839). The assay can be described thus: NOX2-dependent H2O2 signal modulators, primary screen, NOX inhibitor project, cell-based, HEK293-NOX2, PMA-stimulated, Amplex Red fluorescence (AID 1159). Further: test concentration not given here. To be noted: 45 min, higher = more signal, called active from +8 up or from −8 down.
The target in assay [19] is NADPH oxidase 4 (Homo sapiens) (UniProt Q9NPH5). Nature of the assay: NOX4-dependent H2O2 signal modulators, primary screen, NOX inhibitor project, cell-based, HEK293-NOX4, tetracycline-induced, Amplex Red fluorescence (AID 1160). To be noted: 45 min, higher = more signal, called active from +8 up or from −8 down.
Assay [20] addresses NADPH oxidase 5 (Homo sapiens) (UniProt Q96PH1). Nature of the assay: NOX5-dependent H2O2 signal modulators, primary screen, NOX inhibitor project, cell-based, HEK293-NOX5, Amplex Red fluorescence (AID 1161). Conditions: HEK293-NOX5, ionomycin, 45 min, higher = more signal.

Sequence of Streptavidin (Streptomyces avidinii) (P22629 whole entry, looked up): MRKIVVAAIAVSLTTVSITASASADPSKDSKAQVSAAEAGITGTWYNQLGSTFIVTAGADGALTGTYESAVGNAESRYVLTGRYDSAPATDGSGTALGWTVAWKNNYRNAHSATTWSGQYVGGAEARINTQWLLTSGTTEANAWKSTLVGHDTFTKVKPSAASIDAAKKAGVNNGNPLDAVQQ
Sequence of NADPH oxidase 2 (Homo sapiens) (P04839 whole entry, looked up): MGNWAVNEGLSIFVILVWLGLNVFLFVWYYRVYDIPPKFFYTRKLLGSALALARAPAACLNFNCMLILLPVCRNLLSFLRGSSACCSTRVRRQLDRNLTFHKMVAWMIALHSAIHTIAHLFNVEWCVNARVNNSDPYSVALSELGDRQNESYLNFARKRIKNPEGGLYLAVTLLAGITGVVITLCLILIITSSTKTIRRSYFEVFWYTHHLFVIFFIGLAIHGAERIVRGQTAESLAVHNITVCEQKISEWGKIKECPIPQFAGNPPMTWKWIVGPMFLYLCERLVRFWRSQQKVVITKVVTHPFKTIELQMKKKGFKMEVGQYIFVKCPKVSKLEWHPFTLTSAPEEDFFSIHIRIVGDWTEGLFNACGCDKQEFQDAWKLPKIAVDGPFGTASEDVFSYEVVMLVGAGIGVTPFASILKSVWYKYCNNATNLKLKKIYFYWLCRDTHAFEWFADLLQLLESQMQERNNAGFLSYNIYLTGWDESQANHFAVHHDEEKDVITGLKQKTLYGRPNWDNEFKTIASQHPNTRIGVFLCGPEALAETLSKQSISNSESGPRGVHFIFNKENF
Sequence of Torsin-1A (Homo sapiens) (O14656 whole entry, looked up): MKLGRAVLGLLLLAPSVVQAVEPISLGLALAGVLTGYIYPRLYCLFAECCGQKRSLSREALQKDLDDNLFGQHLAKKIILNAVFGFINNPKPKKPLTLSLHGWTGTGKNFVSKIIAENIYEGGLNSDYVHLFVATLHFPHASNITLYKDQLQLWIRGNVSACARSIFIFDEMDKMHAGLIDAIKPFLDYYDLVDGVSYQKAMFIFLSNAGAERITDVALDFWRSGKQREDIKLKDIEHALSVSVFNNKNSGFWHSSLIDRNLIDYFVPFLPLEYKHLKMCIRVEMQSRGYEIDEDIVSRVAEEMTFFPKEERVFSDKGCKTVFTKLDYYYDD
Sequence of NADPH oxidase 4 (Homo sapiens) (Q9NPH5 whole entry, looked up): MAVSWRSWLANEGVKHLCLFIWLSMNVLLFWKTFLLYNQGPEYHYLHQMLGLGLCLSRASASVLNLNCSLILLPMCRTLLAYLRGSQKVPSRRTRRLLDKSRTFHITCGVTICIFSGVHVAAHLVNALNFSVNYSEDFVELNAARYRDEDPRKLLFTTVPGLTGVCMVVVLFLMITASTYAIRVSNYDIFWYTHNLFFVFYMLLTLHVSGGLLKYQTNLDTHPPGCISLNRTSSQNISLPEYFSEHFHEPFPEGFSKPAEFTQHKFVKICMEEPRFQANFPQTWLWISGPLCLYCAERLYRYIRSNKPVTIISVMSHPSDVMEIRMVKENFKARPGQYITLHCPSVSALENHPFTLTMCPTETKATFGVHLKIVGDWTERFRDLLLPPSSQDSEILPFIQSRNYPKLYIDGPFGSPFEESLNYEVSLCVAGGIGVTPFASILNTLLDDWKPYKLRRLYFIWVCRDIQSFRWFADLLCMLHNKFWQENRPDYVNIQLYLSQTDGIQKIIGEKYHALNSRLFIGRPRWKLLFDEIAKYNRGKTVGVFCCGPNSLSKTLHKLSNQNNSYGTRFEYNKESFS
Sequence of NADPH oxidase 5 (Homo sapiens) (Q96PH1 whole entry, looked up): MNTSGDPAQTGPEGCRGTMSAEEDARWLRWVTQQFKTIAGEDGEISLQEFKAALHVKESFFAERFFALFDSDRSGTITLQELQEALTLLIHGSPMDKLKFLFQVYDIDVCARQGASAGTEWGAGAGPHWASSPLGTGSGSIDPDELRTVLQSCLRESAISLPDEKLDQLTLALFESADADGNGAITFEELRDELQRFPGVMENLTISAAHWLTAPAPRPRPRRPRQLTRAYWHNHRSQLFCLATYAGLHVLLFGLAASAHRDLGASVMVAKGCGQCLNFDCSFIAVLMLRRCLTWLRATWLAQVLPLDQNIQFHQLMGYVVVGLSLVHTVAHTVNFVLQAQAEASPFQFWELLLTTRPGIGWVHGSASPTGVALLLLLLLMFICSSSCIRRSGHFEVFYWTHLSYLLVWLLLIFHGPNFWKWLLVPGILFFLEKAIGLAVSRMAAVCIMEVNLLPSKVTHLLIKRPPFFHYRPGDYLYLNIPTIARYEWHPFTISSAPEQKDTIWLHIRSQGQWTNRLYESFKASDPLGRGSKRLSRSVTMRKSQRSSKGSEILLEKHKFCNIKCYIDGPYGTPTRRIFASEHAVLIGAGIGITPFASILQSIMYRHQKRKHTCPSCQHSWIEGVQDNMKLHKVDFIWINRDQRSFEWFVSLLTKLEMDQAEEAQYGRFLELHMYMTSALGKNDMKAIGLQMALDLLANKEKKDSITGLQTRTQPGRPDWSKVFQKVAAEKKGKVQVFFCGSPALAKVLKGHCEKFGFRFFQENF

Regarding `CC(=O)C[C@H](O)[C@@H](NC(=O)OC(C)(C)C)C(C)C`, the composite z-score in [1] is -0.388; in assay [6], -0.3; in assay [7], -0.0963; in the assay with Torsin-1A (Homo sapiens) [8], -1.05; with Torsin-1A (Homo sapiens) [9], -0.657; in assay [10] it was 0.347. This compound displayed a composite z-score in assay [12] of -0.196. Also, the z-score was -2.64 (inactive) in [2]; -1.13 (inactive) in assay [3]; 0.288 (inactive) in [4]; 1.01 (inactive) in assay [5]; -0.593 (inactive) in [11]; 0.427 (inactive) in assay [13]. Moreover, the z-score in [14] is -0.649 (inactive); in [15] it was 1.48 (inactive); in assay [16], -1.64 (inactive); in assay [17], 1.63; in [18], 0.2 (inactive); in [19], -0.658 (inactive). The compound also returned a z-score in assay [20] of -1.63.
On to `CC(C)NC(=O)[C@@]1(c2ccc([N+](=O)[O-])cc2)CC(=O)N(CC23CC4CC(CC(C4)C2)C3)[C@@H]1c1ccc(CO)cc1I`, for which the composite z-score stood at 0.492 in [1]; 0.131 in assay [6]; 0.0435 in assay [7]; 0.484 with Torsin-1A (Homo sapiens) [8]; 0.369 with Torsin-1A (Homo sapiens) [9]; 0.746 in [10]. Also, the composite z-score in assay [12] was 0.167. Also, the z-score in [2] was -5.69 (inactive); in assay [3], 0.017 (inactive); in assay [4] it was 0.531 (inactive); in assay [5] it was 0.0456 (inactive); in [11] it was -0.805 (inactive); in assay [13], 18.8 (active). For the same compound, the z-score in [14] is 5.45 (inactive); in assay [15] it was 1.59 (inactive); in assay [16], 1.28 (inactive); in [17], 0.018; in assay [18], 2.19 (inactive); in [19], 0.215 (inactive). This compound also returned a z-score in assay [20] of 1.35.
Regarding `C=C(COC)/C(=C/C[C@H](OC(=O)c1ccncc1)c1ccc(CO)o1)c1cc(C(=O)OC)ccc1OC`, the composite z-score in assay [1] is 0.868; in assay [6], -0.24; in assay [7], -0.003; with Torsin-1A (Homo sapiens) [8] it was 0.787; with Torsin-1A (Homo sapiens) [9], 0.366; in assay [10], 1.62. Moreover, the composite z-score in assay [12] is 0.188. Besides, the z-score in assay [2] was -0.0528 (inactive); in assay [3], -1.27 (inactive); in assay [4], 0.0422 (inactive); in assay [5], 0.877 (inactive); in assay [11], 0.165 (inactive); in assay [13], 2.65 (inactive). For the same compound, the z-score in assay [14] is 0.189 (inactive); in assay [15], 0.656 (inactive); in [16], 0.013 (inactive); in assay [17], -0.0278; in assay [18], -0.564 (inactive); in [19], 0.0937 (inactive). The compound further yielded a z-score in [20] of -0.413.
In the case of `Cn1cccc1C(O)C1C=CC2C(=O)NC(=O)C2N1Nc1ccccn1` (stereo not given), the composite z-score is 0.0956 in assay [1]; 0.126 in [6]; -0.231 in [7]; 0.3 with Torsin-1A (Homo sapiens) [8]; 0.197 with Torsin-1A (Homo sapiens) [9]; 0.64 in assay [10]. The compound also displayed a composite z-score in assay [12] of -0.289. Also, the z-score in assay [2] is -3.04 (inactive); in [3], 0.465 (inactive); in [4], -0.326 (inactive); in assay [5] it was 0.583 (inactive); in assay [11] it was -1.07 (inactive); in [13], 2.33 (inactive). For the same compound, the z-score was 2.41 (inactive) in assay [14]; 0.801 (inactive) in assay [15]; 1.49 (inactive) in assay [16]; -1.14 in [17]; -2.54 (inactive) in assay [18]; -4.94 (inactive) in assay [19]. The compound also gave a z-score in [20] of -5.28.
In the case of `CCOC(=O)[C@H](Cc1ccccc1)NC(=O)CCC1CC(OC(=O)NCc2ccc3c(c2)OCO3)CC2(CCCC(COC(=O)NCC(c3ccccc3)c3ccccc3)O2)O1` (stereo not given in full), the composite z-score in [1] was -0.169; in [6], 0.0072; in [7] it was 0.0155; with Torsin-1A (Homo sapiens) [8], 0.545; with Torsin-1A (Homo sapiens) [9] it was 0.401; in assay [10], 1.48. The same compound displayed a composite z-score in assay [12] of -0.0046. The z-score in assay [2] was -0.9 (inactive); in assay [3], -1.34 (inactive); in [4], -0.255 (inactive); in [5], 0.0668 (inactive); in assay [11], 1.13 (inactive); in [13], 13.8 (active). In addition, the z-score in assay [14] was 4.29 (inactive); in assay [15], 0.394 (inactive); in assay [16] it was 1.3 (inactive); in assay [17], 0.0394; in assay [18], -0.742 (inactive); in assay [19], 0.406 (inactive). Moreover, the z-score in assay [20] is 0.491.
For the compound `CC(C)[C@H](NC(=O)OC(C)(C)C)[C@@H](O)CC(=O)OC(C)(C)C`, the composite z-score in assay [1] was -0.417; in assay [6] it was -0.14; in assay [7], -0.152; with Torsin-1A (Homo sapiens) [8], -0.781; in the assay with Torsin-1A (Homo sapiens) [9], -0.448; in [10], -0.463. This compound came in with a composite z-score in assay [12] of -0.0197. For the same compound, the z-score in assay [2] was -0.49 (inactive); in assay [3] it was -0.896 (inactive); in assay [4] it was 0.293 (inactive); in assay [5], 0.337 (inactive); in assay [11], -0.703 (inactive); in assay [13], 0.775 (inactive). Further, the z-score in assay [14] is 0.269 (inactive); in assay [15], 0.835 (inactive); in [16] it was 0.128 (inactive); in assay [17], 0.242; in [18], 1.33 (inactive); in [19] it was -1.02 (inactive). In assay [20], this compound displayed a z-score of 1.04.
